Results published in the supplement of paper PMC11732987, “Enantioselective OTUD7B fragment discovery through chemoproteomics screening and high-throughput optimisation” (Communications Chemistry, 2025).

Assays:
Test in all cases: log2 ratio of Biotin-Ahx-Ub-VS probe labelling (fragment/DMSO); higher = less target engagement (more negative = stronger competition), active = hit call of the paper (q ≤ 0.05, log2 ratio ≤ -1)
Conditions in all cases: compound concentration: 200 uM; treatment time: 3 h
USP42 = biological target: T1, USP42 (UniProt Q9H9J4)
T1 sequence (whole entry): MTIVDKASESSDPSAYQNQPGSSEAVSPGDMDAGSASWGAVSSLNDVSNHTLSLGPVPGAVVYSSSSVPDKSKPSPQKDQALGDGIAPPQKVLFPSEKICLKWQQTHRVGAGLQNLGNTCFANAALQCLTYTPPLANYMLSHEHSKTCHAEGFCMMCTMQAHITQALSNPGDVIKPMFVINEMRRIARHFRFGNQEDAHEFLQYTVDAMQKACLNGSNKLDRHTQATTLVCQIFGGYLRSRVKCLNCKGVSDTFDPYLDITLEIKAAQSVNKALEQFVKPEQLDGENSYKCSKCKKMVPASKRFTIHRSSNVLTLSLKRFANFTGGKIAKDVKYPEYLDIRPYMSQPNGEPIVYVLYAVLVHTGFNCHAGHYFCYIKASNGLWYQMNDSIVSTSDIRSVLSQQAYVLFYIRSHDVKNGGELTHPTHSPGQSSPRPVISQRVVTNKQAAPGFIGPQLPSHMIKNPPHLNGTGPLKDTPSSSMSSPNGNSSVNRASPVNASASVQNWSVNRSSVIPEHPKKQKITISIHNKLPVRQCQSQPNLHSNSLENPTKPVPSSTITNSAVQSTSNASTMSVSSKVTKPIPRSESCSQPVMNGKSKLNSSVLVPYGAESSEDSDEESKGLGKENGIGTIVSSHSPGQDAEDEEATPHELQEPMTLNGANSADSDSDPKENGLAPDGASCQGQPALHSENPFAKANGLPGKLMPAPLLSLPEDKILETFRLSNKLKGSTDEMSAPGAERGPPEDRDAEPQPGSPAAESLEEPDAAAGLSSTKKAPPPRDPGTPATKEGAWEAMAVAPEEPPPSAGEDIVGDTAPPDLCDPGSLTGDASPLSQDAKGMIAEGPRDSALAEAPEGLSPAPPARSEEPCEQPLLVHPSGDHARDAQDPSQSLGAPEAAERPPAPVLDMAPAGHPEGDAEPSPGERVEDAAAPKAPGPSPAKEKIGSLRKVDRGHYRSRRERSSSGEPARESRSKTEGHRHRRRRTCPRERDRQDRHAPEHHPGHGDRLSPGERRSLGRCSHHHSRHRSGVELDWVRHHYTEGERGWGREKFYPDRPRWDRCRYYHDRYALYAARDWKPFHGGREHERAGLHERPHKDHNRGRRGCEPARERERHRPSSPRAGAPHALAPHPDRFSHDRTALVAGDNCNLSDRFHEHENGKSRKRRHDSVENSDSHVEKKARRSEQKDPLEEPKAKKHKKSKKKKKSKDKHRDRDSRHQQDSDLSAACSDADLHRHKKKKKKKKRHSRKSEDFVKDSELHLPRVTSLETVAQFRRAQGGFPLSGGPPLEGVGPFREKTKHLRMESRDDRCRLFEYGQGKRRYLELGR
Method in brief: (§1)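 HEK293T lysate (495 µg per sample, in Tris/CHAPS/IGEPAL buffer with protease inhibitors) was treated in triplicate with fragment at 200 µM or with DMSO for 3 h. It was then treated with Biotin-Ahx-Ub-VS (0.5 µM final) for 1 h. Labelled DUBs were NeutrAvidin-enriched, digested with LysC and trypsin, and run by diaPASEF LC-MS/MS. Spectronaut label-free quantities were global-median-normalised. Values are average log2 ratios fragment/DMSO by unpaired t-test, using proteins with ≥2 unique peptides.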

USP46 = USP46 (UniProt P62068)
Method in brief: as §1

USP47 = biological target: T2, USP47 (UniProt Q96K76)
T2 sequence (whole entry): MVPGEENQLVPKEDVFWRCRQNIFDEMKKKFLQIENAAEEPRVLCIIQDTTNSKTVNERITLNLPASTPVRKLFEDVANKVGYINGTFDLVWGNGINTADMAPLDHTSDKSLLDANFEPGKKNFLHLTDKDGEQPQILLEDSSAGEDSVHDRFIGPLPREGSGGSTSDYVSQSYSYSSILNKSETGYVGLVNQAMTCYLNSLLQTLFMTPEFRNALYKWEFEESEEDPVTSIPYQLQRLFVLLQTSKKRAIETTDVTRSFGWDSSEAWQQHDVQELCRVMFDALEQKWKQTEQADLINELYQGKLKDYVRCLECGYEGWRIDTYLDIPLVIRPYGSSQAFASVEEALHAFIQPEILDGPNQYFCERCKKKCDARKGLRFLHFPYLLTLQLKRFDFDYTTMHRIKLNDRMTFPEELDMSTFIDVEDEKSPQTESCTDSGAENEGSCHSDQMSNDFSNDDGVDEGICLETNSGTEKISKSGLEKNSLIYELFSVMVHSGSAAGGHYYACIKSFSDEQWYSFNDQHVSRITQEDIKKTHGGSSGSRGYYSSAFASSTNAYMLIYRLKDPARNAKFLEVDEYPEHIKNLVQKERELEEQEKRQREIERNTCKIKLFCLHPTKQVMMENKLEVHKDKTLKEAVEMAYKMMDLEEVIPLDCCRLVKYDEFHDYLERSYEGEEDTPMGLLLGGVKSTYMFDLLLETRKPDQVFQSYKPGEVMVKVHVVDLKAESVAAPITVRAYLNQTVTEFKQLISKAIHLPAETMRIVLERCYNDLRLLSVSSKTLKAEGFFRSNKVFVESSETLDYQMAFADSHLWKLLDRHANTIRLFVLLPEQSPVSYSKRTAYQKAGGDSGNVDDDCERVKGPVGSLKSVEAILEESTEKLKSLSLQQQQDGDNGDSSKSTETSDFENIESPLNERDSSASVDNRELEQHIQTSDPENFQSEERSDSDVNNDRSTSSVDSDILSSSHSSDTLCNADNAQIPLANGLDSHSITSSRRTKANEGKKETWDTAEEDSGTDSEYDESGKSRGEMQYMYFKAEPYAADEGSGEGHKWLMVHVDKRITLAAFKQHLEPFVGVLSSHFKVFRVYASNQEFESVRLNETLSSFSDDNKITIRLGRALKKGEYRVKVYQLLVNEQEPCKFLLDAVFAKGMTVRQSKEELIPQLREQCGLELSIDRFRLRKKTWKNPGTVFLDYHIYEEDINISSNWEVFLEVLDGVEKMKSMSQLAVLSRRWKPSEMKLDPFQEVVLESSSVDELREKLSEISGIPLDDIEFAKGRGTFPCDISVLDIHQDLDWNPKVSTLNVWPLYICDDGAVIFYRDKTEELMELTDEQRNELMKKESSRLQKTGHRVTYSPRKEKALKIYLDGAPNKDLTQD
Method in brief: as §1

USP48 = biological target: T3, USP48 (UniProt Q86UV5)
T3 sequence (whole entry): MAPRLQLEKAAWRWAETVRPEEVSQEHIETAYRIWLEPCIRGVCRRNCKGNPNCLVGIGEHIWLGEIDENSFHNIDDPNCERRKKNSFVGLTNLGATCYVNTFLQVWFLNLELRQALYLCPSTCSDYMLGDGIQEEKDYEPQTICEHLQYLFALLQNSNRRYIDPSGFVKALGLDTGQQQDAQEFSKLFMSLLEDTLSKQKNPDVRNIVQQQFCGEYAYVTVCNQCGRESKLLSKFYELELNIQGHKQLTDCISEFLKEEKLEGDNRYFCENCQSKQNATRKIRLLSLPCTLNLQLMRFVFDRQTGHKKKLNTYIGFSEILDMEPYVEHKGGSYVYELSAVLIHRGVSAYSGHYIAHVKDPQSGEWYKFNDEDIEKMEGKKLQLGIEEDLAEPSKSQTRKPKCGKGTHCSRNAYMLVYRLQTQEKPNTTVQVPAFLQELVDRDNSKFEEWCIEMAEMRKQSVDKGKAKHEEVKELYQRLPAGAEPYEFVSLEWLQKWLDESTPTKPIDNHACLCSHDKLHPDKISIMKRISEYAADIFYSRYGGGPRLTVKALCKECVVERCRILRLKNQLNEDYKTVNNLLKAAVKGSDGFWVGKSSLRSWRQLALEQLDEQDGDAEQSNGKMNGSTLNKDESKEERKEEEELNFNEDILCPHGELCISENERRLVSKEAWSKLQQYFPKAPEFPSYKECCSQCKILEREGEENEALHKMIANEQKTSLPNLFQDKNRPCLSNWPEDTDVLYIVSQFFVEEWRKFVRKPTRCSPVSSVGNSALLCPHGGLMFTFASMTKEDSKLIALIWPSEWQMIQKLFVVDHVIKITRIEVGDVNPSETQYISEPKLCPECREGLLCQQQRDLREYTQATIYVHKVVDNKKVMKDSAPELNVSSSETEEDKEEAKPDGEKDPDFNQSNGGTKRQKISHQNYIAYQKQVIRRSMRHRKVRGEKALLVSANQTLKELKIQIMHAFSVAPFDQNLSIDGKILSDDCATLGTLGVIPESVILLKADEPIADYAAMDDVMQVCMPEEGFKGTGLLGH
Method in brief: as §1

USP5 = biological target: T4, USP5 (UniProt P45974)
T4 sequence (whole entry): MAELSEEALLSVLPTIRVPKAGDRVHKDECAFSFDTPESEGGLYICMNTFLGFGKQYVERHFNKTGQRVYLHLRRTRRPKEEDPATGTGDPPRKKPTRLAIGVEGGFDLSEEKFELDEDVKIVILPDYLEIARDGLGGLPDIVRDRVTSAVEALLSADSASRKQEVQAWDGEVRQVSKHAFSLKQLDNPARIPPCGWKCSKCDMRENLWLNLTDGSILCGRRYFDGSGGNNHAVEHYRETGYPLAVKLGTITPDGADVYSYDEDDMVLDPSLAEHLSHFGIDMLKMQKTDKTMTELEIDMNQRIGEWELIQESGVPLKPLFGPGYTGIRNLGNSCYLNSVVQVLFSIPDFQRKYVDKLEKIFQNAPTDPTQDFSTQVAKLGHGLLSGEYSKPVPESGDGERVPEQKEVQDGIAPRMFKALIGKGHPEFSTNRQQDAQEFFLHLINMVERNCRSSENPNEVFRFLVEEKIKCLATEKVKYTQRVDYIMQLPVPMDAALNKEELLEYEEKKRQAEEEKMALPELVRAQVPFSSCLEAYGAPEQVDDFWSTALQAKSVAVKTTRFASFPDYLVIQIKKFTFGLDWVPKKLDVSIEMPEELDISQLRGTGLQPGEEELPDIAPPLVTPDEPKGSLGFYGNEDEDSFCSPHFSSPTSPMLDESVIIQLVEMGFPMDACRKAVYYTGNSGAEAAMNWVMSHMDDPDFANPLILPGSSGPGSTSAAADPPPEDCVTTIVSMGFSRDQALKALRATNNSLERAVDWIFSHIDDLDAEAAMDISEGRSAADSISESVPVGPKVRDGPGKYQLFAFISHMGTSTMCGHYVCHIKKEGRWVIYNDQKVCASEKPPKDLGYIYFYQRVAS
Method in brief: as §1

USP54 = USP54 (UniProt Q70EL1)
Method in brief: as §1

USP7 = USP7 (UniProt Q93009)
Method in brief: as §1

USP8 = biological target: T5, USP8 (UniProt P40818)
T5 sequence (whole entry): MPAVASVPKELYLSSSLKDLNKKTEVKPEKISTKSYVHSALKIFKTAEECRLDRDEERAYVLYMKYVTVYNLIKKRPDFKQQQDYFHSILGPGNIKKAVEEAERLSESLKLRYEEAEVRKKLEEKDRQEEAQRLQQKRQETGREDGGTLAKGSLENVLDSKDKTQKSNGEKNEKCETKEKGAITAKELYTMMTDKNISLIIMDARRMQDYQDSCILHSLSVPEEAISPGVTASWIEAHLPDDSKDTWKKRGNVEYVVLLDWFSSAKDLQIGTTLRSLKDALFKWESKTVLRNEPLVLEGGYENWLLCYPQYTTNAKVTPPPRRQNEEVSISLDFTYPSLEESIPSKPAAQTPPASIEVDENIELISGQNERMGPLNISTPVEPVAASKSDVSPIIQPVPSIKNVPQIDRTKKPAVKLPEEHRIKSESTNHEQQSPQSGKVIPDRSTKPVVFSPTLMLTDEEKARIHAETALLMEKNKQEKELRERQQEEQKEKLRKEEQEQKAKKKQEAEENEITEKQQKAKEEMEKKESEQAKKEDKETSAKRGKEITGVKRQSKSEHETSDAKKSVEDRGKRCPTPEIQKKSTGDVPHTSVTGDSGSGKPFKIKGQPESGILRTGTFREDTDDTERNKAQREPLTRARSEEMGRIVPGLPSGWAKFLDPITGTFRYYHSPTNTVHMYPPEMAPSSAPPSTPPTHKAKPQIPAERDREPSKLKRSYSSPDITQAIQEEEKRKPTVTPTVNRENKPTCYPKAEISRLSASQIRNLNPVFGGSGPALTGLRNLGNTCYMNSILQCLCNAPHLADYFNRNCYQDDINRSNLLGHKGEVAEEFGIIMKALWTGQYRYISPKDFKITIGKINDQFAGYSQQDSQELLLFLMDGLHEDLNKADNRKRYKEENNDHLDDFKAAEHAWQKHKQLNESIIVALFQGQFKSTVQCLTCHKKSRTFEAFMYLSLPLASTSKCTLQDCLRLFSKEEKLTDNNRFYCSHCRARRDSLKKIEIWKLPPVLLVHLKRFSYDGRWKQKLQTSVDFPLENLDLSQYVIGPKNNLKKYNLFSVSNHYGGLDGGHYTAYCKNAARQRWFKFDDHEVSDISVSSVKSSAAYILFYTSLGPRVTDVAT
Method in brief: as §1

USP9X = USP9X (UniProt Q93008)
Method in brief: as §1

UniProt O00487 = biological target: UniProt O00487
Method in brief: as §1

Measured: log2 ratio of Biotin-Ahx-Ub-VS probe labelling

Sequence of USP46 (P62068 whole entry): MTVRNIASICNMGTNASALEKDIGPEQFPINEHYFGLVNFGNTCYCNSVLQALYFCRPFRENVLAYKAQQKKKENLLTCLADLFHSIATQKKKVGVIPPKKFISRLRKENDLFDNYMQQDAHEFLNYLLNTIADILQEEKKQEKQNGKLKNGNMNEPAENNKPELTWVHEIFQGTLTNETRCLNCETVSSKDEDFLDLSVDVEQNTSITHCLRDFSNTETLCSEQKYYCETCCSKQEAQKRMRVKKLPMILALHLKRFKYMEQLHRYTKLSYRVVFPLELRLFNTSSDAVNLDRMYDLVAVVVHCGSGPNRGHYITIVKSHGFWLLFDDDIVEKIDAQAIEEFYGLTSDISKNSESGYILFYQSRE
Sequence of USP54 (Q70EL1 whole entry): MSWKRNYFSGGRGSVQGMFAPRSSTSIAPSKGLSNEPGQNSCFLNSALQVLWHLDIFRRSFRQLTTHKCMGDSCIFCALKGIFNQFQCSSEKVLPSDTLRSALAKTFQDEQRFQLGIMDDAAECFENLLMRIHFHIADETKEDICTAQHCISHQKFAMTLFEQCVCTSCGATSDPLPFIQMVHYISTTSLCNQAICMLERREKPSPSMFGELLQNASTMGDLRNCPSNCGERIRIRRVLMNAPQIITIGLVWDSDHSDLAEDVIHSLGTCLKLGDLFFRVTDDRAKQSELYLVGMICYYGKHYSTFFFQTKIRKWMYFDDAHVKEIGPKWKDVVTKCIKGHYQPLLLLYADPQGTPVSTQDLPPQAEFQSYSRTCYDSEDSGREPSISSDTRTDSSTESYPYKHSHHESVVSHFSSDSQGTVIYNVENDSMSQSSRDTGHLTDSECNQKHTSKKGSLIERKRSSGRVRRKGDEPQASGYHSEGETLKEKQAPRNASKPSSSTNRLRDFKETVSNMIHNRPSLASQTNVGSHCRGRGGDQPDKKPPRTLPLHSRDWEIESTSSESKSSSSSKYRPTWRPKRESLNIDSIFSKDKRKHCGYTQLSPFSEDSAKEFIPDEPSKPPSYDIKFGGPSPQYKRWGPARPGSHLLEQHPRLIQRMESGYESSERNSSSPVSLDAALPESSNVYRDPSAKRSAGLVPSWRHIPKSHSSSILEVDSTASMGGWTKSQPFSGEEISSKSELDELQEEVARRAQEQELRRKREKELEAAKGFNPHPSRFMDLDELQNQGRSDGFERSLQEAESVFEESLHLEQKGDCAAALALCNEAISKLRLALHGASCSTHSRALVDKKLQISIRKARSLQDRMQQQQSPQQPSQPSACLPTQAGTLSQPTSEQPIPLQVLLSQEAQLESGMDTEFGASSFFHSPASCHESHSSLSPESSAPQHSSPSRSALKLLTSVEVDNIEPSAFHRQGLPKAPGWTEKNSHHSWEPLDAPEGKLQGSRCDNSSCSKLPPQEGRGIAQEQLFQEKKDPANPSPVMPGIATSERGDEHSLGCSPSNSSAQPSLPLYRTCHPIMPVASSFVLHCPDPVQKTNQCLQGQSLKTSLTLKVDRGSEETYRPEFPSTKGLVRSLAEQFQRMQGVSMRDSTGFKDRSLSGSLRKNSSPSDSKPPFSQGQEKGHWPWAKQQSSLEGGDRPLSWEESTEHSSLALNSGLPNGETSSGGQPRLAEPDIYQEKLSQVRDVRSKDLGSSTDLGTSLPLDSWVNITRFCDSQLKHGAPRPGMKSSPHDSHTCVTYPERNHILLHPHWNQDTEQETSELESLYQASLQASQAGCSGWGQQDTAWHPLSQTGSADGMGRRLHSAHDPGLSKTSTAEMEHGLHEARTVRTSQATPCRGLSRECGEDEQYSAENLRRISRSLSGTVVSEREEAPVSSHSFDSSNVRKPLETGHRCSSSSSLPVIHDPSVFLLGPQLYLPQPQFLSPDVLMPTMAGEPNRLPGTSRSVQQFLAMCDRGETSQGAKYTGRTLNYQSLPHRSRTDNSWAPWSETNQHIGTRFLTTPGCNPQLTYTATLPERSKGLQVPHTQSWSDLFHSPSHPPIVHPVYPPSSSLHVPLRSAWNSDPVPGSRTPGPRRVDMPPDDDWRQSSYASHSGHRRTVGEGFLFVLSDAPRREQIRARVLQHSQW
Sequence of USP7 (Q93009 whole entry, looked up): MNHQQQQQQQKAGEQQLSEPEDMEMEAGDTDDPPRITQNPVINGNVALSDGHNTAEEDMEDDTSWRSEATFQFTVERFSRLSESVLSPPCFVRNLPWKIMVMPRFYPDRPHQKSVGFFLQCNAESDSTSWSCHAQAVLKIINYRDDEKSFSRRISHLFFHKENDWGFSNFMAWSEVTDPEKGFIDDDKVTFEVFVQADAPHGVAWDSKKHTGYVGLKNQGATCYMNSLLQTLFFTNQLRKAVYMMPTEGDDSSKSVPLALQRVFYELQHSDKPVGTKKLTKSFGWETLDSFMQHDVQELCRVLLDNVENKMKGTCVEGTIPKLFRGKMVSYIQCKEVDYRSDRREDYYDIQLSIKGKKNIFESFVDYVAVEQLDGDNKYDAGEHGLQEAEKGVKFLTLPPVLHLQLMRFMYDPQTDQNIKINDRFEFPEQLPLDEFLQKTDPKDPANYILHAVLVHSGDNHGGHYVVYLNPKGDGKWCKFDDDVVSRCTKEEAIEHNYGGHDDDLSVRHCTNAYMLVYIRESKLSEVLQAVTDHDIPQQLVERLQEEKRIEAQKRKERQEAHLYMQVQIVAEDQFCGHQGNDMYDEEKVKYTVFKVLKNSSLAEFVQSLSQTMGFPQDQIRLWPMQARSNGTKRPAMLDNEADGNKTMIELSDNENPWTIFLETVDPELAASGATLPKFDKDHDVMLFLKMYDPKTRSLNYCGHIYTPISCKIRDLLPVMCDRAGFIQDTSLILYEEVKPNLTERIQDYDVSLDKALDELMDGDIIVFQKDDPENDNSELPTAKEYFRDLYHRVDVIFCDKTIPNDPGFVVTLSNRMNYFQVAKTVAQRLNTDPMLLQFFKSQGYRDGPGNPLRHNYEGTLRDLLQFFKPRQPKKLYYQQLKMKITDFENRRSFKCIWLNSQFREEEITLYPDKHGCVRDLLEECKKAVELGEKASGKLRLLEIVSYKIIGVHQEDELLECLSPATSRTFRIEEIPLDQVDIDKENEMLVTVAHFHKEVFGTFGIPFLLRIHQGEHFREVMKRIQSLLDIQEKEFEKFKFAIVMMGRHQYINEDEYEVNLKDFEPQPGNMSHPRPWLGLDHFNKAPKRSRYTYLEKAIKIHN
Sequence of UniProt O00487 (O00487 whole entry): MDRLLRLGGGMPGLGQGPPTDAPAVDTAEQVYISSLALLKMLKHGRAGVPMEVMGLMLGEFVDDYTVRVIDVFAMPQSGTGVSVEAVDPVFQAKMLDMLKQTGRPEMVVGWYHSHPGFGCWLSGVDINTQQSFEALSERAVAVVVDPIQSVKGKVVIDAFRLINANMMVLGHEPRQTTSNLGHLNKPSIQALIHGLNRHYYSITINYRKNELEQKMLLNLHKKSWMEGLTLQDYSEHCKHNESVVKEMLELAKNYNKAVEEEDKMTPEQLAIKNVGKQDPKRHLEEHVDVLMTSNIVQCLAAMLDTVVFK

Cc1cc(Cl)ccc1NC(=O)CCl
inactive: USP42 -0.0727 | USP46 -0.0701 | USP47 -0.176 | USP48 -0.173 | USP5 -0.0552 | USP54 -0.075 | USP7 -0.304 | USP8 0.0468 | USP9X -0.0827 | UniProt O00487 -0.165
